RGS12 GoLoco inh – qHTS Assay for Inhibitors of RGS12 GoLoco Motif Activity (Red Fluorophore); AID 880, 2007; Guanine nucleotide-binding protein G(i) subunit alpha-1 (Homo sapiens), P63096; 230,000 compounds, 0.44% hits; Gai1:RGS12 GoLoco peptide FP, rhodamine, 10 min; Potency, µM (titrated, usually from 61.6 µM), without a hit: at the highest dose activity, negative = inhibition, hits mostly inhibitors; active = well fitted inhibition curve with a large enough effect, not every such curve was filed as active; inactive = no such curve, though single readings can be large or run the other way; also: potency is read from the fitted curve at half-maximal effect; % is scaled to controls: 0 for no effect and ±100 for the full control effect; nearly all actives have a fitted effect of over 30% in size
Target sequence (P63096 whole entry, looked up): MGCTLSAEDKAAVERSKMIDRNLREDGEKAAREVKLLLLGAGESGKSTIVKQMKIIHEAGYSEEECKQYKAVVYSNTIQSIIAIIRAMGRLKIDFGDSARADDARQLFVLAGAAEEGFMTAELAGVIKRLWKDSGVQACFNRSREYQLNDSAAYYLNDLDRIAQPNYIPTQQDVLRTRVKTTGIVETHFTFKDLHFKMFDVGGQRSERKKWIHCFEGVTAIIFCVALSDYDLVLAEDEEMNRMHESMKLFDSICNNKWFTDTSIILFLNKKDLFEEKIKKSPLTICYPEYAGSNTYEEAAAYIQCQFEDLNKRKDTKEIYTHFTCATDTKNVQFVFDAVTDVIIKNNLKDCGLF
Menin MLL FP FL – qHTS Assay for Inhibitors Targeting the Menin-MLL Interaction in MLL Related Leukemias: Competition With Fluorescein Labeled MLL-derived Peptide | FP activity change, % at 61.4 µM | 290,000 tested, under 10 active | Fluorescence polarization, fluorescein-MLL peptide displacement from menin | AID 1766, 2009; active = well fitted curve in the direction sought with a large enough effect in the polarisation, not every such curve was filed as active; inconclusive = small, poorly fitted or top-dose-only effect, or effect the other way, or a change in a side signal; inactive = no such curve, though single readings can be large or run the other way; the % refers to the polarisation; also: % of control where 0% means no effect
Tb PFK inh-1 – qHTS Assay to Find Inhibitors of T. brucei phosphofructokinase; ATP-dependent 6-phosphofructokinase (Trypanosoma brucei brucei), O15648; T. brucei PFK, ADP-Glo luminescence; Potency, µM (doses to about 57.5 µM), for inactives: at the top dose activity, negative = inhibition, most hits filed as inhibitors; 330,000 compounds, 0.17% hits;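 also: potency is read from the fitted curve at half-maximal effect; 0% = uninhibited 1x PFK enzyme wells and -100% = no-enzyme wells; nearly all actives have a fitted effect of over 60% in size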
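ADP-Glo luminescence quantified ADP after 45 min at room temperature, with 1.25 nM T. brucei PFK, 0.1 mM ATP and 0.5 mM fructose-6-phosphate in pH 8.0 TEA buffer. qHTS titrations up to 57 µM; curves classified by quality.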
MLL CXXC-DNA inh – qHTS Fluorescence Polarization Assay for Inhibitors of MLL CXXC domain - DNA interaction. AID 2662, 2010. Potency, µM (series often up to 115 µM), without a hit: top-dose activity change, negative = inhibition, hits mostly inhibitors. 290,000 compounds, 0.037% hits. Histone-lysine N-methyltransferase 2A (Homo sapiens), Q03164. MLL-CXXC / FITC-HOXA9 DNA fluorescence polarization; active = well fitted inhibition curve with a large enough effect in the polarisation, with a control signal flat, not every such curve was filed as active; inconclusive = small, poorly fitted or top-dose-only effect, or effect the other way, or a change in a side signal; inactive = no such curve, though single readings can be large or run the other way; the % refers to the polarisation; also: potency is read from the fitted curve at half-maximal effect
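Steps: dispense CXXC domain solution (7 uM) → pin compounds or unlabeled HOX-A9 DNA control → 5 min ambient → add FLSN-HOX-A9 solution (50 nM) → spin → 30 min ambient → fluorescence polarization. Tris pH 7.5/NaCl/DTT/BSA buffer.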
Menin MLL FP TR – qHTS Assay for Inhibitors Targeting the Menin-MLL Interaction in MLL Related Leukemias: Competition With Texas Red Labeled MLL-derived Mutant Peptide; O00255; Menin + Texas Red MLL mutant peptide, fluorescence polarization; Potency, µM (series often up to 61.6 µM), without a hit: top-dose FP activity change, negative = inhibition, actives largely listed as inhibitors; 270,000 compounds, 0.23% hits; active = well fitted inhibition curve with a large enough effect in the polarisation, with a control signal flat, not every such curve was filed as active; inconclusive = small, poorly fitted or top-dose-only effect, or effect the other way, or a change in a side signal; inactive = no such curve, though single readings can be large or run the other way; the % refers to the polarisation; also: potency is read from the fitted curve at half-maximal effect; % of control where 0% means no effect
Tb PFK KinaseGlo – Tb PFK orthogonal confirmatory assay using ATP depletion (Kinase-Glo Plus) as an alternative measure of Tb PFK activity: Hit Validation; shares compounds with Tb PFK inh-1; Tb PFK enzyme, ATP depletion, Kinase-Glo Plus luminescence; Potency, µM (titrated, usually from 57.5 µM), for inactives: at the top dose inhibition; 1,100 compounds, 47% hits; calls by dose curve; also: potency is read from the fitted curve at half-maximal effect; nearly all actives have a fitted effect of over 60% in size
Tb PFK inh-2 – Inhibitors of T. brucei phosphofructokinase: Hit Validation. shares compounds with Tb PFK inh-1. purified T. brucei PFK, ADP-Glo luminescence, 45 min. Potency, µM (titrated, usually from 57.5 µM), inactives show at the highest dose activity change, negative = inhibition, usual class: inhibitors. 1,100 compounds, 41% hits;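 also: potency is read from the fitted curve at half-maximal effect; plate controls were full PFK enzyme control for no effect and no enzyme control for full effect; nearly all actives have a fitted effect of over 60% in size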
* marks the source's active call; other numbers are inactive results. Compounds with a hit are over-represented: about 0.43% of the library has one in this group of screens. Unless noted, calls follow the shape of the dose curve; as a rule, active = well fitted inhibition curve with a large enough effect; inconclusive = small, poorly fitted or top-dose-only effect, or effect the other way; inactive = flat fitted curve, though single readings scatter.

For O=S(=O)(Nc1ccc(Br)cc1)c1cccc(NC(=S)NCCN2CCOCC2)c1 the results were Menin MLL FP FL 0.7, Tb PFK inh-1 0.5%, MLL CXXC-DNA inh 26.6% and Menin MLL FP TR 37.9%.
`O=C(NNC(=O)c1ccccc1Br)c1ccc2nc[nH]c2c1` gave Tb PFK inh-1 21.3µM*, MLL CXXC-DNA inh 47.1%, Tb PFK KinaseGlo inconclusive and Tb PFK inh-2 inconclusive.
Screening CCN(c1ccc(NC(=O)c2ccc(N3CCCC3=O)cc2)cc1)C(C)C returned Tb PFK inh-1 -4.5%.
`NCCNc1ccc([N+](=O)[O-])cc1` gave RGS12 GoLoco inh 2.0%, Menin MLL FP FL 4.2, Tb PFK inh-1 inconclusive, MLL CXXC-DNA inh 19.7%, Tb PFK KinaseGlo inconclusive and Tb PFK inh-2 inconclusive.
For Nc1nc(=S)c2[nH]cnc2[nH]1 the results were RGS12 GoLoco inh -66.8%, Menin MLL FP FL -7.0, Tb PFK inh-1 inconclusive, Menin MLL FP TR -4.3%, Tb PFK KinaseGlo inconclusive and Tb PFK inh-2 inconclusive.
Screening COc1ccc(N=C2S/C(=C\c3ccc(OCC(=O)O)cc3)C(=O)N2CCc2c[nH]c3ccccc23)cc1 returned RGS12 GoLoco inh 1.0%, Menin MLL FP FL 21.0, Tb PFK inh-1 1.07µM*, MLL CXXC-DNA inh -27.3%, Menin MLL FP TR inconclusive, Tb PFK KinaseGlo inconclusive and Tb PFK inh-2 inconclusive.
Screening NS(=O)(=O)Cc1noc2ccccc12 returned RGS12 GoLoco inh -11.3%, Menin MLL FP FL 0.3, Tb PFK inh-1 0.1%, MLL CXXC-DNA inh 2.4% and Menin MLL FP TR 2.2%.
Screening CC(=O)Nc1ccc(S(=O)(=O)NC(CSc2ccc(C(=O)O)cc2[N+](=O)[O-])C(=O)O)cc1 (configuration not stated) returned Menin MLL FP FL 9.0, Tb PFK inh-1 inconclusive, MLL CXXC-DNA inh 12.5%, Menin MLL FP TR -1.8%, Tb PFK KinaseGlo -26.3% and Tb PFK inh-2 inconclusive.
Screening Cc1ccc(/C=c2\sc3nc(-c4ccccc4Br)nn3c2=O)o1 returned RGS12 GoLoco inh 89.5%, Menin MLL FP FL inconclusive, Tb PFK inh-1 inconclusive, MLL CXXC-DNA inh 17.0% and Menin MLL FP TR inconclusive.
For Cc1nc(SCC(=O)c2ccc(F)cc2)n[nH]1 the results were RGS12 GoLoco inh -31.3%, Menin MLL FP FL -0.4, Tb PFK inh-1 21.3µM*, MLL CXXC-DNA inh -10.5%, Menin MLL FP TR -1.5%, Tb PFK KinaseGlo inconclusive and Tb PFK inh-2 inconclusive.
`COC(=O)c1ccc2c(c1)C(C)(C)C(/C=C/c1ccccc1O)=[N+]2C` gave RGS12 GoLoco inh inactive, Menin MLL FP FL 8.4, Tb PFK inh-1 13.5µM*, MLL CXXC-DNA inh 19.8%, Menin MLL FP TR inconclusive, Tb PFK KinaseGlo -3.8% and Tb PFK inh-2 inconclusive.
For COc1ccc(C(=O)COC(=O)/C=C/c2ccccc2)c(OC)c1 the results were Tb PFK inh-1 inconclusive, Tb PFK KinaseGlo inconclusive and Tb PFK inh-2 -14.3%.
For CC(C)N(CCC(=O)c1ccc2ccccc2c1)Cc1ccccc1 the results were RGS12 GoLoco inh 5.9%, Menin MLL FP FL 1.3, Tb PFK inh-1 inconclusive, MLL CXXC-DNA inh 55.5%, Menin MLL FP TR -3.4%, Tb PFK KinaseGlo 30.1µM* and Tb PFK inh-2 inconclusive.

Screening data (PubChem)
